# Reference: PubChem BioAssay AID2717 (Broad Institute, 2010)
# The whole screen tested about 300,000 compounds, of which about 3,200 (1.1%) were called active. Shown is part of a subset that was picked to be rich in actives. Values without a mark were called inactive. Cut-off read from the data, not from the text of the source: active = inhibition above about 75%; inconclusive = no clear call, values can overlap the other calls; inactive = below that; tested in HMLE shEcad cells.
# Test: cancer stem cell viability inhibitors, primary screen, luminescence (AID 2717)
# Details: cancer stem cell-like cells viability, at 7.5 µM, hits give high values
row,SMILES,inhibition
1,Cc1cccc2cc3c(N)c(C(=O)N4CCCc5ccccc54)sc3nc12,85.3% (active)
2,Cc1c(Cl)c([N+](=O)[O-])nn1CCCC(=O)Nc1cc(Cl)ccc1Cl,-11.4%
3,O=C(COC(=O)c1ccccc1C(=O)N1CCN(c2ccccc2)CC1)NCc1ccccc1,-12.2%
4,CCOc1ccccc1Nc1nnc(SCC(=O)NCC2CCCO2)s1 (stereo not drawn),-6.96%
5,NC(=O)Nc1ccc(C(=O)OCC(=O)NC2CCCc3ccccc32)cc1 (stereo not drawn),3.37%
6,O=C(/C=C(O)/C=C/c1ccc(O)cc1)/C=C/c1ccc(O)cc1,44.3%
7,CC(=O)C1C(c2ccc(Cl)cc2)NC(=O)NC1(O)C(F)(F)F (stereo not drawn),-6.38%
8,Cc1ccc(NC(=O)C(C)Sc2nnc(C3CC3)n2C2CC2)cc1S(=O)(=O)N1CCOCC1 (stereo not drawn),-10.2%
9,Cc1c(NC(=O)C(C)OC(=O)c2ccccc2O)c(=O)n(-c2ccccc2)n1C (stereo not drawn),-18.3%
10,CCCCCCOc1ccc(OC(=O)c2cccnc2)cc1,86.1% (active)
11,COc1cccc(/C=C2\C=C(c3ccc(C)cc3)OC2=O)c1OC(C)=O,-0.631%
12,COc1ccc(-c2nc3cnccn3c2NC2CCCCC2)cc1-c1cccc(Cl)c1,105% (active)
13,O=C1COc2ccc(C(=O)COC(=O)CCOc3ccccc3)cc2N1,0.0702%
14,O=C(Nc1cn(-c2ccccc2)nc1-c1ccccc1)c1ccccc1,-3.4%
15,Cc1ccc(N2C(=O)N3[C@@H]4c5ccccc5OC[C@@H]4[C@@H](c4ccccc4)[C@@]3(C)C2=O)cc1,-10%
16,Cc1cccc(NC(=O)CN2CCN(C(=O)C3CCN(C(=O)/C=C/c4ccccc4)CC3)CC2)c1C,-8.71%
17,C/C(N)=C(/C#N)C(=O)COC(=O)c1cc(-c2cccc(Br)c2)nc2ccccc12,21.7%
18,COC(=O)c1c(NC(=O)COc2ccc(Cl)cc2Cl)sc2c1CC(C)(C)NC2(C)C,103% (active)
19,O=C(OCC(=O)N1CCN(c2ccccc2)CC1)c1ccc([N+](=O)[O-])s1,0.421%
20,Cc1ccsc1C(=O)OCC(=O)NCCc1ccccc1,12.1%
21,Cc1cc(OCCN2CCCC2)ccc1C(C)C,1.11%
22,COCC(=O)Nc1c(I)c(C(=O)NCC(O)CO)c(I)c(C(=O)N(C)CC(O)CO)c1I (stereo not drawn),10.5%

row,SMILES,inhibition
1,O=C(Nc1ccncc1)c1ccc(Cl)c([N+](=O)[O-])c1,2.54%
2,CCOc1ccc(NC(=O)CN(C)C(=O)Cc2sc(C)nc2-c2ccc(F)cc2)cc1OCC,-4.92%
3,CC(OC(=O)c1ccc([N+](=O)[O-])cc1)C(=O)NCC1CCCCC1 (stereo not drawn),-10.2%
4,C/C(N)=C(/C#N)C(=O)COC(=O)c1cc(-c2ccccc2)nc2ccc(Br)cc12,-0.788%
5,COc1ccc(NS(=O)(=O)c2ccc(NC(=S)NC(=O)/C=C/c3ccc(C)cc3)cc2)nn1,9.35%
6,COc1ccccc1N1CCN(C(=O)CSc2ncnc3c2cnn3-c2ccc(C)c(C)c2)CC1,75.8% (active)
7,O=C(COC(=O)/C=C/c1ccc(Br)o1)Nc1cccc(S(=O)(=O)N2CCOCC2)c1,-14.4%
8,O=C(COC(=O)c1ccc(F)c(S(=O)(=O)N2CCOCC2)c1)NCc1ccc2c(c1)OCO2,8.38%
9,CCCC(=O)Nc1nc2ccc(NC(=O)c3c(F)c(F)c(OC)c(F)c3F)cc2s1,92% (active)
10,COc1cccc(CNc2nc3nc4c(c(=O)n3[nH]2)CCC4)c1,-11.3%
11,CCCc1cc(=O)[nH]c(SCC(=O)Nc2ccc(S(=O)(=O)N3CCCC3)cc2)n1,15.6%
12,O=C(OCC(=O)N1CCc2ccccc21)c1ccc([N+](=O)[O-])cc1,8.88%
13,CN(c1ccccc1)S(=O)(=O)c1cc(C(=O)N2CCN(c3ncccn3)CC2)ccc1Cl,3.3%
14,O=C(/C=C/c1ccc(F)cc1)Nc1cccc(S(=O)(=O)Nc2cccc(C(F)(F)F)c2)c1,2.9%
15,Cc1c(C(=O)Nc2cccc(S(=O)(=O)N3CCOCC3)c2)oc2ccccc12,-11%
16,CC(NC(=O)COC(=O)CCC(=O)c1ccc(Cl)cc1)c1ccccc1 (stereo not drawn),-16.5%
17,Cc1ccc(S(=O)(=O)N2CCCCC2)cc1NC(=O)CCNC(=O)c1ccccc1,-6.19%
18,COc1cccc(/C=N/Nc2ncc(C(F)(F)F)cc2Cl)c1O,102% (active)
19,CC(=O)c1c(C)[nH]c(C(=O)COC(=O)c2cccs2)c1C,-12.4%
20,CC(NC(=O)COC(=O)Cn1cc(C(F)(F)F)ccc1=O)c1ccccc1 (stereo not drawn),-18.4%
21,COC(=O)c1ccc(C)c(NC(=O)Cn2c(C)csc2=O)c1,13.1%
22,Cc1c(C(=O)N2CCCc3ccccc32)oc2ccccc12,-3.96%

row,SMILES,inhibition
1,CCOC(=O)N1CCN(C(c2cccnc2)c2ccc3cccnc3c2O)CC1 (stereo not drawn),30.6%
2,COC(=O)c1sc(-c2ccc(C(C)(C)C)cc2)cc1NC(=O)/C=C/C(=O)O,119% (active)
3,COc1ccc(Oc2c(Cl)cnn(-c3ccccc3)c2=O)cc1,22%
4,C[C@H](CO)N1C[C@H](C)[C@@H](CN(C)S(=O)(=O)c2ccc(F)cc2)Oc2c(NC(=O)Nc3ccccc3)cccc2C1=O,-11.6%
5,CC(C)CN(Cc1c(O)ccc2c(=O)c(-c3ccccc3)coc12)CC(C)C,-0.974%
6,Cc1ccc(-n2[nH]c(C)c(/C=N/N3C(=O)c4cccc5cccc(c45)C3=O)c2=O)cc1,24.4%
7,Cc1ccc2c(c1)c1ncn(Cc3ccc(F)cc3)c(=O)c1n2C,21.8%
8,COc1ccc(/C=C/C(=O)c2ccc(NS(=O)(=O)c3ccc(C)cc3)cc2)cc1O,99.8% (active)
9,C=CCC[C@H](Cc1ccc(F)cc1)C(=O)OC[C@H](C)NC(=O)[C@H](CC=C)CC(=O)N(CCO)Cc1ccccc1,-9.39%
10,CCc1cc(C(=O)Nc2nnc(C3CC3)s2)sc1C,-10.9%
11,CC1CCCCC12NC(=O)N(CC(=O)N1CCN(c3ccccc3)CC1)C2=O (stereo not drawn),-3.2%
12,O=C(CSc1nnc(-c2ccncc2)o1)Nc1cccc(Cl)c1,7.36%
13,C=C(C)COc1ccc(-c2n[nH]c(C)c2-c2ccccc2OC)c(O)c1,102% (active)
14,COc1ccc2sc(-c3ccc(S(C)(=O)=O)cc3)c(C#Cc3cncn3C)c2c1,45.5%
15,O=C(NC(Nc1nc2ccc([N+](=O)[O-])cc2s1)(C(F)(F)F)C(F)(F)F)c1ccccc1,98.4% (active)
16,COCCN(CCOC)S(=O)(=O)NC[C@H]1O[C@@H](n2cnc3c(N)ncnc32)[C@H](O)[C@@H]1O,2.3%
17,CCOC(=O)c1c(-c2ccccc2)oc2ccc(OCC(N)=O)cc12,-4.93%
18,Cc1cccc(NC(=O)c2sc(-c3ccccc3)nc2-c2ccc([N+](=O)[O-])cc2)c1,12.3%
19,Cc1ccc(C)c(S(=O)(=O)N2CCN(C(=O)Nc3ccccc3)CC2)c1,-18.4%
20,O=C(CNC(=O)c1ccco1)NNC(=O)c1ccc(Br)cc1,5.78%
21,CCCCCCc1cc2cc(-c3nnc(-c4ccccc4)o3)c(=O)oc2cc1O,118% (active)
22,O=C(O)/C=C/c1cn(Cc2ccccc2)nc1-c1cccs1,-3.63%

row,SMILES,inhibition
1,CC(=O)c1c(OCC(=O)N(C)C2CCCCC2)ccc2c(C)cc(=O)oc12,-10.2%
2,CC(=O)Nc1ccc(S(=O)(=O)Nc2ccc(N3CCCCC3)cc2)cc1,21.5%
3,O=C(CCc1ccc(S(=O)(=O)N2CCOCC2)cc1)OCC(=O)c1ccc(Br)cc1,7.19%
4,CC(C)(C)OC(=O)C[C@@H]1C/C=C\C[C@@H](CC(=O)N[C@H](CO)Cc2ccccc2)C(=O)NC[C@@H](c2ccccc2)OC1=O,0.463%
5,COc1ccccc1NS(=O)(=O)c1ccc(C)c(C(=O)NNC(=O)c2csc(N3CCOCC3)n2)c1,-11.7%
6,Cc1cc(N2CCCC2)ccc1NC(=O)COc1ccc(Cl)cc1,-10.1%
7,COc1cccc(NC(=O)COC(=O)c2ccc3ccccc3n2)c1,-12.4%
8,CC(=O)CCC(=O)c1ccc2ccccc2c1,-3.91%
9,Cc1ccc(CNC(=O)CC(NC(=O)c2ccccc2)c2ccccc2)cc1 (stereo not drawn),-10.4%
10,CCOC(=O)[C@H]1[C@H]2COc3ccc(OC)cc3[C@@H]2N2C(=O)c3ccc(F)cc3NC(=O)[C@@]12C,9.18%
11,O=C1CSc2ccc(C(=O)NCc3ccccn3)cc2N1,-3.45%
12,CC(C)c1ccc(Cc2nnc(NCCCO)[nH]c2=O)cc1,13.6%
13,COc1ccc([C@H]2CC(=O)C=C(c3ccc(CO)cc3)C2)cc1,-11%
14,O=C(c1cccc(Cl)c1)N1CCN(Cc2ccccc2)CC1,-14.8%
15,NC(=O)CC(NC(=O)Cc1cccc2ccccc12)c1ccc(NCc2cc(F)ccc2F)c([N+](=O)[O-])c1 (stereo not drawn),4.74%
16,COc1ccc(/C=N/Nc2nc3ccccc3c(=O)[nH]2)cc1,13%
17,Nc1nonc1-n1nnc(C(=O)N/N=C/c2cc(Br)ccc2O)c1CSC1=NCCS1,108% (active)
18,COc1cccc(NC(=O)CN2CCN(c3nc(-c4cccc(OC)c4)cs3)CC2)c1,2.49%
19,Cc1nc2ccccc2nc1N/N=C/c1ccc(O)cc1O,63.2%
20,Cn1cccc1C(=O)OCC(=O)NCCc1ccccc1,6.32%
21,COc1cc(C(=O)OCc2cc(=O)n3ccsc3n2)ccc1OC(C)C,-20.6%
22,CN(C)CCNC(=O)c1[nH]nc2c1CCc1ccccc1-2,-15.5%
